In PubChem BioAssay (NCATS):
Records with an inconclusive call do not appear. Activity calls are given as the source filed them. Unless noted, calls come from the whole dose curve; as a rule, active = well fitted curve in either direction with a large enough effect (not every such curve was filed as active); inconclusive = small, poorly fitted or top-dose-only effect, or another doubt; inactive = flat fitted curve, though single readings scatter.

What was measured:
[1] = molecular target: Lysosomal acid glucosylceramidase (Homo sapiens) (UniProt P04062); assay: Glucocerebrosidase-p2 (AID 348; in the data active = potency below about 10 µM; note: potency is the fitted concentration of half-maximal effect); settings: purified GBA, blue fluorogenic substrate, 40 min
Procedure, shortened: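 Normal human glucocerebrosidase (0.2 nM) with blue fluorogenic substrate (80 uM final) in citrate/phosphate pH 5.9 with 10mM sodium taurocholate, 0.01% tween-20; 40 min RT, NaOH/glycine stop; fluorescence Ex 365/Em 440; AC50 from a titration from 0.6 nM upwards.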

[2] = AP1 Signaling Pathway (AID 357); settings: ME-180 AP-1-bla reporter, EGF-induced, beta-lactamase ratio, 5 h; at 7.69 µM (top of the series) unless noted;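 note: ME-180 reporter cells stimulated with EGF at its EC50 level; % is set by controls: 0 for no effect and ±100 for the full control effect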
Procedure, shortened: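 Read-out was the 460nm/530nm emission ratio (excitation 405nm) after CCF4 loading for 2.5 hours at room temperature. Cells carried an AP-1-driven beta-lactamase reporter, were stimulated with EC50 EGF plus compound for 5 hours, and AC50 values came from titrations.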

[3] = molecular target: Cytochrome P450 1A2 (Homo sapiens) (UniProt P05177); assay: p450-cyp1a2 (AID 410; calls by dose curve; note: potency is the fitted concentration of half-maximal effect;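 for activity change, negative = inhibition: -100% = full effect of reference inhibitor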); settings: recombinant CYP1A2, luciferin-ME demethylation, luminescence; series mostly up to 57 µM
Procedure, shortened: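 O-Demethylation of luciferin 6' methyl ether by human CYP1A2 is monitored as luciferase luminescence. Substrate sits at Km (100uM); enzyme is 20nM. Values are scaled to 57 uM furafylline as maximal inhibition.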

[4] = NFAT Signaling Pathway (AID 444); settings: Jurkat NFAT-bla M1, carbachol, beta-lactamase ratio, 5 h; at 7.69 µM (top of the series) unless noted;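 note: carbachol stimulus at about its EC50 of 1 µM final; % is set by controls: 0 for no effect and ±100 for the full control effect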
Procedure, shortened: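 Jurkat cells carrying an NFAT-driven β-lactamase reporter and co-transfected muscarinic M1 receptor were treated with compound plus carbachol (1 uM final, an EC50 level) for 5 h at 37 °C. CCF4 loading followed for 1 h at RT; 460/530 nm ratio gave %activity.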

[5] = Stat Signaling Pathway (AID 446); settings: ME-180 (cervical carcinoma) SIE beta-lactamase reporter, IL-6 stimulated, 5 h; at 7.69 µM (top of the series) unless noted;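 note: ME-180 cervical cancer cells given 40 pM IL-6 alongside compound; SIE-controlled beta-lactamase reporter measured as 460/530 nm FRET emission ratio; % is set by controls: 0 for no effect and ±100 for the full control effect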
Procedure, shortened: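 Compound effects on IL-6-induced STAT reporter activity were measured in ME-180 cells. After overnight culture, cells were co-treated with 40 pM IL-6 for 5 hrs before beta-lactamase substrate loading at room temperature.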

[6] = molecular target: Glucocorticoid receptor (Homo sapiens) (UniProt P04150); assay: GR-EFC Redistribution (AID 451; calls by dose curve; note: potency is the fitted concentration of half-maximal effect); settings: CHO-K1 GR-EFC translocation, beta-gal luminescence, 2 h
Procedure, shortened: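 CHO-K1 cells stably expressing nuclear-localized β-gal enzyme acceptor and GR fused C-terminally to the enzyme donor fragment; ligand-driven nuclear translocation restores β-gal by complementation. Compounds titrated up to 46 uM final, 2 h at 37 °C; luminescence read.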

[7] = molecular target: Mitogen-activated protein kinase 10 (Mus musculus) (UniProt Q61831); assay: JNK3 AlphaScreen Assay (AID 530); settings: JNK3 lysate, c-Jun phosphorylation; series mostly up to 57.1 µM;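 note: kinase came from lysate of stimulated human HepG2 cells; signal reports phosphorylation of biotinylated GST-cJun 1-79 at Ser73 with 10 µM ATP; % is set by controls: 0 for no effect and ±100 for the full control effect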
Procedure, shortened: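 Phosphorylation of biotinylated GST-cJun(1-79) at Ser73 is measured by AlphaScreen proximity luminescence. Enzyme is JNK3 in HepG2 lysates activated with interleukin-1beta and tumor necrosis factor alpha; ATP is 10 uM final.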

[8] = molecular target: 3',5'-cyclic-AMP phosphodiesterase 4B (Homo sapiens) (UniProt Q07343); assay: qHTS Assay for Inhibitors of PDE-IV (AID 607; active = well fitted activation curve with a large enough effect in the main read-out, with a control signal flat, not every such curve was filed as active; note: % of control where 0% means no effect); settings: HEK293 ACTOne CNG channel cells, membrane potential fluorescence; series mostly up to 22.9 µM
Procedure, shortened: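 ACTOne HEK293 cells carry a modified cAMP-gated CNG channel and express endogenous PDE4; plated 1000 cells/well, compounds up to 22.9 uM final. Membrane-potential dye fluorescence (ex 535/em 590) was read; parental cells received 10 uM forskolin + 100 uM RO 20-1724.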

[9] = qHTS Assay for Lipid Storage Modulators (AID 1519; calls by dose curve); settings: Drosophila S3 cells, BODIPY lipid droplet/cell ratio, laser cytometry, cells loaded with oleic acid; for activity change, negative = inhibition: at 57.5 µM (top of the series)
Procedure, shortened: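 Cells seeded at 5,000 per well were treated with compounds over a concentration series and loaded with oleic acid (400 uM, as added). Lipid droplet fluorescence (488 nm excitation, 500-530 nm channel) was read by laser-scanning cytometry and normalized to 20 uM Triacsin C.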

[10] = Primary qHTS for small molecule stabilizers of the endoplasmic reticulum resident proteome: Secreted ER Calcium Modulated Protein (SERCaMP) assay (AID 1508630; active = well fitted curve in the direction sought with a large enough effect; an effect the other way counts as inactive or inconclusive; note: % is set by controls: 0 for no effect and ±100 for the full control effect); settings: SH-SY5Y GLuc-SERCaMP (Gaussia luciferase released on ER calcium loss) secretion, thapsigargin, luminescence; series mostly up to 38.4 µM
Procedure, shortened: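 The SH-SY5Y reporter protocol was run at 3 concentrations up to 38.3 uM (primary) or 11 concentrations (follow-up): 16 h compound, 100 nM thapsigargin for 4 h, then extracellular luciferase luminescence.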

[11] = molecular target: Glucocorticoid receptor (Homo sapiens) (UniProt P04150); assay: GR-GFP Redistribution (AID 450;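 active = compounds whose dose series gives a full or clear partial fitted curve of increased nuclear translocation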; note: potency is the fitted concentration of half-maximal effect); settings: U2OS GR-GFP nuclear translocation, laser cytometry, 2 h
[12] = molecular target: Cytochrome P450 3A4 (Homo sapiens) (UniProt P08684); assay: qHTS Assay for Inhibitors and Substrates of Cytochrome P450 3A4 (AID 884; active = well fitted curve in the direction sought with a large enough effect; an effect the other way counts as inactive or inconclusive; note: potency is the fitted concentration of half-maximal effect; nearly all actives have a fitted effect of over 50% in size); settings: recombinant CYP3A4, Luciferin-PPXE luminescence; series mostly up to 57.1 µM
Procedure, shortened: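 Luminescent readout of luciferin produced by CYP3A4 (20 nM) dealkylation of Luciferin-PPXE, 25 uM (its KM). NADPH-driven reaction ran 60 min at RT after 10 min compound preincubation; data scaled to 57 uM ketoconazole as 100% inhibition.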

[13] = molecular target: Cytochrome P450 3A4 (Homo sapiens) (UniProt P08684); assay: qHTS Assay for Activators of Cytochrome P450 3A4 (AID 885; active = well fitted curve in the direction sought with a large enough effect; an effect the other way counts as inactive or inconclusive; note: nearly all actives have a fitted effect of over 65% in size); settings: recombinant CYP3A4, Luciferin-PPXE luminescence, 60 min; series mostly up to 57.1 µM
Procedure, shortened: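 CYP3A4 activity: Luciferin-PPXE O-dealkylation, 25uM substrate, 200mM KPO4, RT throughout. Read-out is luciferase luminescence; higher values reflect activation.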

[14] = molecular target: Cytochrome P450 2C19 (Homo sapiens) (UniProt P33261); assay: qHTS Assay for Inhibitors and Substrates of Cytochrome P450 2C19 (AID 899; active = well fitted curve in the direction sought with a large enough effect; an effect the other way counts as inactive or inconclusive; note: potency is the fitted concentration of half-maximal effect; nearly all actives have a fitted effect of over 60% in size); settings: recombinant CYP2C19, luciferin-H EGE luminescence; series mostly up to 57.1 µM
Procedure, shortened: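 Human CYP2C19 (5nM) with Luciferin-H EGE at 10uM (its KM) in 50mM KPO4 was preincubated with compound for 10 min at 37C. NADPH regeneration started a 60 min 37C reaction. Luciferin was read by luminescence, normalized to 57uM ketoconazole.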

[15] = Confirmation and Secondary Assay for Modulators of Hemoglobin Beta Chain Splicing at IVS2 654 locus (AID 910; active = well fitted curve in the direction sought with a large enough effect; an effect the other way counts as inactive or inconclusive;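 note: per-well total GFP intensity by laser scanning cytometry after 2-day treatment; % of control where 0% means no effect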); settings: HeLa EGFP-654 splicing reporter, GFP fluorescence, 48 h; series mostly up to 38.3 µM
Procedure, shortened: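 HeLa cells stably carrying EGFP interrupted by mutant beta-globin IVS2-654 intron (CMV-driven) were treated with compound for 2 days at 37C; corrected splicing was scored as total peak GFP intensity per well (488 nm excitation, 500-520 nm emission).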

[16] = Confirmation and Secondary Assay for Modulators of Hemoglobin Beta Chain Splicing at IVS2 705 locus (AID 930; active = well fitted curve in the direction sought with a large enough effect; an effect the other way counts as inactive or inconclusive;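 note: HeLa cells stably expressing the EGFP-705 splicing reporter; GFP fluorescence per well restored by corrected splicing of the IVS2-705 intron in EGFP; % of control where 0% means no effect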); settings: HeLa EGFP-705 splicing reporter, GFP fluorescence, 48 h; series mostly up to 38.3 µM
Procedure, shortened: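 Splice-correction reporter: EGFP cDNA split by beta-globin intron 2 bearing the 705 mutation, stably in HeLa. Compound incubation 2 days, 37C; fluorescent objects 5-250 µm summed per well.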

[17] = molecular target: Cytochrome P450 2C9 (Homo sapiens) (UniProt P11712); assay: qHTS Assay for Inhibitors and Substrates of Cytochrome P450 2C9 (AID 883; active = well fitted curve in the direction sought with a large enough effect; an effect the other way counts as inactive or inconclusive; note: potency is the fitted concentration of half-maximal effect; nearly all actives have a fitted effect of over 60% in size); settings: recombinant CYP2C9, luciferin-H luminescence, 60 min; series mostly up to 57.1 µM
Procedure, shortened: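 Human CYP2C9 (10nM) hydroxylated Luciferin-H (100uM, at its KM) to luciferin in 25mM KPO4. Compound was preincubated 10 min at 37C, then NADPH regeneration started a 60 min reaction at 37C. Luminescence was read after detection reagent, normalized to 57uM sulphaphenazole.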

[18] = molecular target: Ubiquitin carboxyl-terminal hydrolase 1 (Homo sapiens) (UniProt O94782); assay: Inhibitors of USP1/UAF1: Pilot qHTS (AID 504865; active = well fitted curve in the direction sought with a large enough effect; an effect the other way counts as inactive or inconclusive;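 note: rhodamine fluorescence freed from ubiquitin-rhodamine substrate followed over time; top concentration of the series differs between compounds; % is set by controls: 0 for no effect and ±100 for the full control effect; nearly all actives have a fitted effect of over 35% in size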); settings: purified USP1/UAF1, Ub-rhodamine cleavage fluorescence; series mostly up to 54.9 µM
Procedure, shortened: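 USP1/UAF1 complex at 1 nM preincubated 15 min at room temperature with compound, then Ub-Rho substrate added at 150 nM final. Fluorescence (480/540 nm) read kinetically in 50 mM HEPES pH 7.8, 0.5 mM EDTA, 1 mM TCEP, 0.1 mg/ml BSA, 0.01% Tween-20.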

[19] = measured here: cell count channel max response
[20] = measured here: lipid channel max response

Chain of Glucocorticoid receptor (Homo sapiens) (P04150 whole entry, looked up, the tested form may be a part): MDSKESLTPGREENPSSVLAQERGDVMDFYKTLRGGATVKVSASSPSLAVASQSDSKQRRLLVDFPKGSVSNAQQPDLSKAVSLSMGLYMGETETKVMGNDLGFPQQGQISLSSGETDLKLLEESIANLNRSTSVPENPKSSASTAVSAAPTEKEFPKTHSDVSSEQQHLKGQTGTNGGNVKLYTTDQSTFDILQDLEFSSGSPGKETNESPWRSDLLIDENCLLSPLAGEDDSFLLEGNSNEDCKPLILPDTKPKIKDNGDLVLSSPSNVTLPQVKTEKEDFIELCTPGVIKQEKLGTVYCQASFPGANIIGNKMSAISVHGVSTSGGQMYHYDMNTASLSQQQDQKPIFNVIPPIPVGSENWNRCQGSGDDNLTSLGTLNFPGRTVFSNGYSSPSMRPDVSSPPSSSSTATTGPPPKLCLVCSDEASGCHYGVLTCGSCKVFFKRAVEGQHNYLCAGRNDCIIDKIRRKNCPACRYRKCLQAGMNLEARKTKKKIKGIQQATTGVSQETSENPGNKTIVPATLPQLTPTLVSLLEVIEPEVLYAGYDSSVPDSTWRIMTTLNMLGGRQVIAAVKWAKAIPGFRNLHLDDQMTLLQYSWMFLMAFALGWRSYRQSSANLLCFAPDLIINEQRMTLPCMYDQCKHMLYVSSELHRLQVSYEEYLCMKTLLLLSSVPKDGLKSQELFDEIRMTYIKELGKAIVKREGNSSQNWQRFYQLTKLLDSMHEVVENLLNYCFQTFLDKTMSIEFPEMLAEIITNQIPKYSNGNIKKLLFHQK
Chain of Lysosomal acid glucosylceramidase (Homo sapiens) (P04062 whole entry, looked up): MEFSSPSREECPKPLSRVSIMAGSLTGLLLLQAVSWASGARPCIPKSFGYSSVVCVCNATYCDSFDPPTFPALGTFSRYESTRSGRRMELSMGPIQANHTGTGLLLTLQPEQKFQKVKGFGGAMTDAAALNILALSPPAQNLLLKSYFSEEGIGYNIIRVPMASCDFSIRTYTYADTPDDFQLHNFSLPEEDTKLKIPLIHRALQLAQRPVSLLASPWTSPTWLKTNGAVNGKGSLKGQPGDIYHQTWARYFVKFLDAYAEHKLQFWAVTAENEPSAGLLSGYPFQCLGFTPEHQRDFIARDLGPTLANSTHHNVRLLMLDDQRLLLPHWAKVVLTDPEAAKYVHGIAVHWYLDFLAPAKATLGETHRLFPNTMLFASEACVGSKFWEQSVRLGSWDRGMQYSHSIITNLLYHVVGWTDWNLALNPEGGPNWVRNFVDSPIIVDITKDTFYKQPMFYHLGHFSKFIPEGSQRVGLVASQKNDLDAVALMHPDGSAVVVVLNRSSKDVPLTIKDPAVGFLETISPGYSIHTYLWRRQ
Chain of Cytochrome P450 3A4 (Homo sapiens) (P08684 whole entry, looked up): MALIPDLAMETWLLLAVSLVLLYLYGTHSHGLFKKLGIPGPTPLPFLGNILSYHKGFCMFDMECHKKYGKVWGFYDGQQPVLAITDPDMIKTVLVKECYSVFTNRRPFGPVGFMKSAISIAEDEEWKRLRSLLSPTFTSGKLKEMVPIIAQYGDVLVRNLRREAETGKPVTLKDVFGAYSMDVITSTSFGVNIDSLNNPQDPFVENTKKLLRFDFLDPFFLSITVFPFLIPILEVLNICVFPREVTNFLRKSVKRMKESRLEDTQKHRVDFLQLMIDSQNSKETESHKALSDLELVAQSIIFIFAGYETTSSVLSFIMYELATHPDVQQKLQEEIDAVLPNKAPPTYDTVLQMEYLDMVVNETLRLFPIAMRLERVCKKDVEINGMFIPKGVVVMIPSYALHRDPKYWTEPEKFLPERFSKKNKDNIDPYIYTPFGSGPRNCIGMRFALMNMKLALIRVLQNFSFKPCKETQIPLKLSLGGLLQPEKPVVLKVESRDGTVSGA
Chain of Cytochrome P450 1A2 (Homo sapiens) (P05177 whole entry, looked up): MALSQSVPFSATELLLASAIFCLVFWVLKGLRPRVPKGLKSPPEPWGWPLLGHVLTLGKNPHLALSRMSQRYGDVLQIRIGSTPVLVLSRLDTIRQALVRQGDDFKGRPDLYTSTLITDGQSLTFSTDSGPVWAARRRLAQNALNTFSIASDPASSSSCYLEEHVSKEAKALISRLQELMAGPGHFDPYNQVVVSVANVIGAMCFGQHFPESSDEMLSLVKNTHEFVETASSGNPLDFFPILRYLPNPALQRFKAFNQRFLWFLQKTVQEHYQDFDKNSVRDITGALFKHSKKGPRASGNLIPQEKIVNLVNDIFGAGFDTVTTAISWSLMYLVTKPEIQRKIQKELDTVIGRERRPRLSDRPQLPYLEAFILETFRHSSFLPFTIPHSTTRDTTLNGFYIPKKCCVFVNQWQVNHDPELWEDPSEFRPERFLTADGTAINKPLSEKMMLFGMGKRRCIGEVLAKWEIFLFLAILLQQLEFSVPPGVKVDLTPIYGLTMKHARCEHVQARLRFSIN
Chain of 3',5'-cyclic-AMP phosphodiesterase 4B (Homo sapiens) (Q07343 whole entry, looked up): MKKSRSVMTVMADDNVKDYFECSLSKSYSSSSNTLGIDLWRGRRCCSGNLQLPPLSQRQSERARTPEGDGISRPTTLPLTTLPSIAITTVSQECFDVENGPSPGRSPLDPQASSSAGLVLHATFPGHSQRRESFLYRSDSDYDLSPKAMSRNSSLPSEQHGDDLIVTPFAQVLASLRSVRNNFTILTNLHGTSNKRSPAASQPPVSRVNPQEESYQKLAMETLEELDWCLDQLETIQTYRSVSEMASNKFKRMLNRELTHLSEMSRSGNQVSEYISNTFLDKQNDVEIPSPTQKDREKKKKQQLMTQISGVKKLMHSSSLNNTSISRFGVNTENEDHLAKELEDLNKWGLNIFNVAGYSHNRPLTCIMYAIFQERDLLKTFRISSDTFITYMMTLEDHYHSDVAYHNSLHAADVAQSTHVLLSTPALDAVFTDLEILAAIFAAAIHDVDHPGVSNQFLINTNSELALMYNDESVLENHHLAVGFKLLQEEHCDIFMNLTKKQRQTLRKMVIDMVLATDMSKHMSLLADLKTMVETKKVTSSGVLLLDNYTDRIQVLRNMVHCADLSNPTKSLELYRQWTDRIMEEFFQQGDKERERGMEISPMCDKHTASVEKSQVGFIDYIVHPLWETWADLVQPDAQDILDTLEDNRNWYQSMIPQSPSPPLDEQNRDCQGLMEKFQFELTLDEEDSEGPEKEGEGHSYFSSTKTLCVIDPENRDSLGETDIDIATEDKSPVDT
Chain of Cytochrome P450 2C9 (Homo sapiens) (P11712 whole entry, looked up): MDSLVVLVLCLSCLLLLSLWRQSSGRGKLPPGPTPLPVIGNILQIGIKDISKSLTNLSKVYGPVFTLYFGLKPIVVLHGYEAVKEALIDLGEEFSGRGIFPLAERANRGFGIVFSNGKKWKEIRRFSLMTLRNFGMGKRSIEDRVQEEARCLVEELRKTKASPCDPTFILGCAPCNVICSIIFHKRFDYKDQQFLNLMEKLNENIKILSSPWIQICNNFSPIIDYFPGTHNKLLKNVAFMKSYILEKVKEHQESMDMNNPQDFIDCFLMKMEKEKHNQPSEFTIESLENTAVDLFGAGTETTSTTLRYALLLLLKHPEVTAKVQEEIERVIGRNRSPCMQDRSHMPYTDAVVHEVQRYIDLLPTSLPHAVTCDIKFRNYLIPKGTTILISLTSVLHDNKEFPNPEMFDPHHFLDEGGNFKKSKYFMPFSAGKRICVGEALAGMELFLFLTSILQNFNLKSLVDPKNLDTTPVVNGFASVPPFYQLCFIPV
Chain of Ubiquitin carboxyl-terminal hydrolase 1 (Homo sapiens) (O94782 whole entry, looked up): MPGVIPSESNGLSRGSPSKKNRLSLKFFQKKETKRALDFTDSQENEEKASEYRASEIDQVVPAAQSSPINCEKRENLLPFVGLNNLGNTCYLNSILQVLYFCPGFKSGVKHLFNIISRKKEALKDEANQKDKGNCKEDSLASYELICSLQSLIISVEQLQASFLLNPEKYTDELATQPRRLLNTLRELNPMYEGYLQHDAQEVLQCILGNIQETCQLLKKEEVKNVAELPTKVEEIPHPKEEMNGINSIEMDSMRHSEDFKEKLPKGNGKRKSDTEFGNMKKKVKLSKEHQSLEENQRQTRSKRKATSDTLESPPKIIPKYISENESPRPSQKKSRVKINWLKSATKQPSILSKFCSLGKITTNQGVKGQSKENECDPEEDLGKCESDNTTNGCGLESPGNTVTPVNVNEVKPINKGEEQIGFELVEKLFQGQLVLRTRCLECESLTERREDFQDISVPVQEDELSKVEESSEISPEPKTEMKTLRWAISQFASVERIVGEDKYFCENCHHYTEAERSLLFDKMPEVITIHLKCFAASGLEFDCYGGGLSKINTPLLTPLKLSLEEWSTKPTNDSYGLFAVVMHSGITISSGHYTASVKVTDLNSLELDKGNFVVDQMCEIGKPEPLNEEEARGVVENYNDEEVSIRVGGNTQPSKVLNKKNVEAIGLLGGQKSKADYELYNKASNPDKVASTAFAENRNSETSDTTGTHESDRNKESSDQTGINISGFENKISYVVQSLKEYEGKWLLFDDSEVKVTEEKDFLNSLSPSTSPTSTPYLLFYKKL
Chain of Cytochrome P450 2C19 (Homo sapiens) (P33261 whole entry, looked up): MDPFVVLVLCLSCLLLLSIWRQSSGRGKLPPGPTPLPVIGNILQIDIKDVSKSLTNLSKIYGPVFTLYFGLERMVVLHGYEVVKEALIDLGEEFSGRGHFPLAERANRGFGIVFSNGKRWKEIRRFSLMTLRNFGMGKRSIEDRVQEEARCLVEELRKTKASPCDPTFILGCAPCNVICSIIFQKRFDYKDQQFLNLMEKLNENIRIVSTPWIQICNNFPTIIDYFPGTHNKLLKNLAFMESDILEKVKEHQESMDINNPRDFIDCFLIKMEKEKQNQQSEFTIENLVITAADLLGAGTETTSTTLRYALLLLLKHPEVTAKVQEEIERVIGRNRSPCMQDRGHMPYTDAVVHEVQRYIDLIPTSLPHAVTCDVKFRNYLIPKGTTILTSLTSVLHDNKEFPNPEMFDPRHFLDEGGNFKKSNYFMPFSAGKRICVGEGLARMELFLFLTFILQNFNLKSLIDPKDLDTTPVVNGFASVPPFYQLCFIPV

SMILES	Potency [1]	activity change, negative = inhibition [2]	Potency [3]	activity change, negative = inhibition [4]	activity, negative = inhibition [5]	Potency [6]	outcome [7]	Potency [8]	activity change, negative = inhibition [9]	max response [9, 19]	max response [9, 20]	Potency [10]	Potency [11]	Potency [12]	Potency [13]	Potency [14]	outcome [15]	outcome [16]	Potency [17]	Potency [18]
O=C(c1csnn1)N1CCC[C@@]2(CCN(c3ncccn3)C2)C1	> 11.4 µM (inactive)	-0.372% (inactive)	12.6 µM (active)	8.43% (inactive)	1.56% (inactive)	> 46 µM (inactive)	inactive	inactive	7.22% (inactive)	8.99%	21.1%	inactive								
CN(C)c1ccc(-c2cncnc2NCc2cccs2)cc1	> 11.4 µM (inactive)	-15.1% (inactive)	0.398 µM (active)	2.25% (inactive)	-0.237% (inactive)	> 46 µM (inactive)			7.98% (inactive)	4.82%	15.4%	inactive	> 46 µM (inactive)	0.794 µM (active)	inactive	0.631 µM (active)	inactive	inactive		
Cc1noc(C)c1C(=O)N1CCC2(CC1)CN(c1ccccc1)C2	> 11.4 µM (inactive)	-19.3% (inactive)	inactive	3.6% (inactive)	-19% (inactive)	> 46 µM (inactive)	inactive	inactive	4.6% (inactive)	-4.97%	1.75%	inactive								
CS(=O)(=O)Nc1cccc(-c2cncnc2NCc2cccs2)c1	> 11.4 µM (inactive)	5.06% (inactive)	15.8 µM (active)	2.17% (inactive)	12.4% (inactive)	> 46 µM (inactive)	inactive	inactive	4.63% (inactive)	8.3%	16.7%	inactive		0.398 µM (active)			inactive	inactive	0.126 µM (active)	inactive
Cc1noc(C)c1C(=O)N1CCC[C@@]2(CCN(c3ncccn3)C2)C1	> 11.4 µM (inactive)	2.18% (inactive)	inactive	7.6% (inactive)	-3.95% (inactive)	> 46 µM (inactive)	inactive	inactive	-1.94% (inactive)	7.95%	6.75%	inactive								
O=C(Nc1cccc(F)c1)N1CCC2(CC1)CCN(C(=O)c1cnccn1)CC2	> 11.4 µM (inactive)	-10.4% (inactive)	inactive	20.5% (inactive)	-10.8% (inactive)	> 46 µM (inactive)	inactive	inactive	3.08% (inactive)	11.7%	15.9%	inactive								
COC(=O)N1CCC2(CCN(C(=O)Nc3ccccc3)CC2)CC1	> 11.4 µM (inactive)	-4.41% (inactive)	inactive	4.8% (inactive)	0.0402% (inactive)	> 46 µM (inactive)	inactive	inactive	5.74% (inactive)	8.07%	17.4%	inactive								
